Marburg entry inh: inhibitors of Marburg virus binding or cell entry; Marburg virus pseudotyped entry inhibition, cell reporter; Potency, µM (doses to about 37.8 µM), most hits filed as inhibitors; 300,000 tested, 1.8% active; calls by dose curve; tested in HEK293 cells
HCMV antiviral: inhibitors of human cytomegalovirus; HFF cells, HCMV-luciferase reporter, 72 h; active compounds read low; activity change, negative = inhibition, % at 57.5 µM; 410,000 tested, 4.5% active; AID 1259415; in the data active means activity change below about -60%; inconclusive means no clear call, values can overlap the other calls; inactive means above about -39%
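Two-dose cell screen: HFF monolayers treated with compounds and infected with luciferase-expressing HCMV at 1 PFU/cell, 72 h at 37C, then lysed for luciferase measurement.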
Lassa entry inh: blocks Lassa virus binding to or entry into cells | 300,000 tested, 1.2% active | AID 540256 | Potency, µM (top dose mostly 37.9 µM), most hits filed as inhibitors | Lassa virus pseudotype entry inhibition, cell reporter; calls by dose curve; tested in HEK293 cells; further: nearly all actives have a fitted effect of over 50% in size
FMDV inh: blocks foot and mouth disease virus | FMDV antiviral cell-based qHTS | Potency, µM (highest dose often 57.9 µM), hits mostly inhibitors | 410,000 tested, 1.2% active | AID 1159524; calls by dose curve; tested in HEK293T cells; further: read-out not given here; nearly all actives have a fitted effect of over 45% in size
Of the large screens only hits and unclear results are named; the others gave an inactive call. In the library only some 6.2% were active in any assay of this set; here they are far more common.

Cc1ccn(-c2ccc([N+](=O)[O-])cc2)n1	HCMV antiviral -88
O=C(Nc1ccc(Br)cc1)c1cc(-c2ccc3c(c2)OCO3)on1	HCMV antiviral -60
CCN(CC)S(=O)(=O)c1cc(NC(=O)c2cc([N+](=O)[O-])ccc2N2CCOCC2)ccc1C	Marburg entry inh 17.8µM, HCMV antiviral inconclusive, Lassa entry inh inconclusive
COC/C=C/C1=CC2=CC(=O)C(C)(OC(=O)c3cnc4ccccc4n3)C(=O)C2=CN1Cc1ccccc1 (stereo not drawn)	FMDV inh 14µM (no result: Lassa entry inh)
Cc1ccc(-c2c(C#N)c(N)nc3c2CCCCC3)o1	none
CC(C)N(c1ccccc1)c1ccc(NC(=O)[C@@H]2O[C@H](CO)[C@@H](O)[C@H]2O)cc1	none (no result: Marburg entry inh, Lassa entry inh)
O=S(=O)(c1ccccc1)N1CCN(c2nc(-c3cccs3)nc3ccccc23)CC1	none (no result: HCMV antiviral, FMDV inh)
CCOC(=O)[C@H]1[C@H]2COc3ccccc3[C@@H]2N2C(=O)c3cc(Br)ccc3NC(=O)[C@@]12C	none (no result: Marburg entry inh, Lassa entry inh)
COc1cccc(NC(=O)Cc2c(C(=O)O)[nH]c3ccccc23)c1	none (no result: FMDV inh)
COc1ccc(OC)c(-n2c(=S)[nH]c3cc(C(=O)N4CCC(C(N)=O)CC4)ccc3c2=O)c1	none
C=C(C)CN(CC)c1nc(N)c2c(N)nc3c(c2c1C#N)CC(=O)N3C12CC3CC(CC(C3)C1)C2	Marburg entry inh 2.5µM, HCMV antiviral -69, Lassa entry inh inconclusive, FMDV inh inconclusive
Cc1ccc(C2c3[nH]c4ccccc4c3CCN2C(=O)CSCc2ccc(F)cc2)cc1 (stereo not drawn)	Lassa entry inh inconclusive (no result: Marburg entry inh)
O=S(=O)(Cc1cc(-c2ccc(Cl)cc2)no1)c1ccccc1	none
Cc1ccc(C(=O)CN2/C(=C(\O)c3ccccc3)C(=O)c3ccccc3S2(=O)=O)c(C)c1	Marburg entry inh inconclusive, Lassa entry inh 18µM (no result: HCMV antiviral)
CCCc1[nH]nc2c1C(c1ccncc1)C(C#N)=C(N)O2 (stereo not drawn)	none
Clc1ccc(C2=Nn3c(nnc3-c3cc(-c4ccccc4)n[nH]3)SC2)cc1	Marburg entry inh inconclusive, Lassa entry inh inconclusive, FMDV inh inconclusive
Cc1sc2ncnc(SCC(=O)Nc3ncccc3O)c2c1C	none (no result: Marburg entry inh, Lassa entry inh)
CC(=O)Nc1ccc(NC(=O)c2nc(S(=O)(=O)Cc3ccccc3)ncc2Cl)cc1	HCMV antiviral -86.3, FMDV inh 31.6µM (no result: Marburg entry inh, Lassa entry inh)
CCc1ccc2[nH]c3nc(SCC(=O)NNC(=O)c4ccc(C(C)(C)C)cc4)nnc3c2c1	Marburg entry inh 4.6µM, HCMV antiviral -106, Lassa entry inh inconclusive
CCOC(=O)c1sc(SC)c2c1CCC/C2=N/OC	none
CC[C@]12c3[nH]c4cc(-c5ccco5)ccc4c3CCN1C(=O)[C@@H](CC(=O)NCCC1=CCCCC1)C[C@@H]2C(=O)N1CCN(C(=O)C2CC2)CC1	FMDV inh inconclusive (no result: Marburg entry inh, Lassa entry inh)
CCOC(=O)CNC(=O)C(CO)NC(=O)OCc1ccccc1 (stereo not drawn)	HCMV antiviral -100
O=C(CCc1ccccc1)NCC1(c2ccccc2)CCCC1	Marburg entry inh 5.62µM, Lassa entry inh inconclusive
O=C(CSc1n[nH]c(=O)n1C1CC1)Nc1cc(Cl)ccc1Oc1ccccc1	Marburg entry inh 8.2µM, Lassa entry inh inconclusive, FMDV inh 14µM
Nc1ccc(CNC(=O)OCC2c3ccccc3-c3ccccc32)cc1	none (no result: Marburg entry inh, Lassa entry inh)
COc1ccc(C(CC(=O)N2CCCCC2)NC(=O)C(F)(F)F)cc1 (stereo not drawn)	none
c1ccc2sc(C3CCN(Cc4nnnn4Cc4ccc5c(c4)OCO5)CC3)nc2c1	Marburg entry inh inconclusive, HCMV antiviral inconclusive, Lassa entry inh inconclusive, FMDV inh 20µM
Cc1ccc2c(c1)c(=O)c1ccccc1n2CCCC(=O)Nc1ccc(C)c(C)c1	HCMV antiviral -61, Lassa entry inh inconclusive, FMDV inh inconclusive (no result: Marburg entry inh)
CCOc1ccc(/C=N/n2c(C3CCCCC3)n[nH]c2=S)cc1	HCMV antiviral -81.2 (no result: Marburg entry inh, Lassa entry inh)
COc1ccc(Cn2nnnc2CN2CCC(c3nc4ccccc4s3)CC2)cc1	Marburg entry inh inconclusive, HCMV antiviral -70, Lassa entry inh inconclusive, FMDV inh 20µM
COc1ccc(-n2nc3ccc(N)cc3n2)cc1	none (no result: Marburg entry inh, Lassa entry inh)
COC(=O)c1c(NC(=O)/C=C/C(=O)O)sc(C)c1-c1ccc(C)c(C)c1	Marburg entry inh inconclusive, FMDV inh inconclusive
CCn1c(=O)n(CC)c2cc(N3CCCC3)c(NC(=O)c3cc(Br)ccc3OC)cc21	HCMV antiviral -70, FMDV inh inconclusive (no result: Marburg entry inh, Lassa entry inh)
CCOC(=O)c1c(NC(=O)/C=C/C(=O)O)sc(C)c1-c1ccc(C)c(C)c1	Marburg entry inh inconclusive, Lassa entry inh inconclusive, FMDV inh 31.6µM
Cc1ccccc1CN1C(=O)CN=C(c2ccccc2)c2cc(Cl)ccc21	HCMV antiviral -70.9, Lassa entry inh inconclusive, FMDV inh inconclusive (no result: Marburg entry inh)
C=CC[n+]1c(-c2ccc(Cl)cc2Cl)csc1Nc1ccc(NC(C)=O)cc1	Marburg entry inh 3.2µM, HCMV antiviral -94, Lassa entry inh 2.8µM
O=C(Nc1ccc(Cl)c(Cl)c1)Nc1ccc(Br)cc1F	Marburg entry inh inconclusive, HCMV antiviral -99, Lassa entry inh inconclusive, FMDV inh inconclusive
COc1ccc(CN(C)C(=O)c2cccc(S(=O)(=O)N3CCN(c4ccccc4)CC3)c2)c(OC)c1OC	Marburg entry inh inconclusive, HCMV antiviral -69.8, Lassa entry inh inconclusive, FMDV inh inconclusive
COc1ccc(OC)c(C(c2nnnn2C2CCCC2)N2CCN(c3ccccc3F)CC2)c1 (stereo not drawn)	Marburg entry inh 10µM, Lassa entry inh inconclusive
CN(C)c1ccc(CNC(=O)c2cnc3sc(N4CCCCCC4)nn3c2=O)cc1	Lassa entry inh inconclusive (no result: Marburg entry inh)
COc1cc(O)c(C(=O)c2ccccc2)cc1O	none (no result: Marburg entry inh, HCMV antiviral, Lassa entry inh)
Clc1cccc(Cl)c1C[n+]1cccc2ccccc21	Marburg entry inh inconclusive, HCMV antiviral -81.3, Lassa entry inh inconclusive, FMDV inh inconclusive
Cn1c(SCC(=O)N2c3ccccc3CCc3ccccc32)nnc1-c1cc2ccccc2cc1O	Marburg entry inh inconclusive, HCMV antiviral -65
Cc1c(C(=O)NCc2cccs2)oc2ccc(Br)cc12	Marburg entry inh 7.3µM, Lassa entry inh inconclusive
CN(C)c1ccc(/C=N/n2c(C3CCCCC3)n[nH]c2=S)cc1	Marburg entry inh 2.24µM, Lassa entry inh inconclusive
COC(=O)c1cnn(-c2ccc(Cl)cc2)c1/C=N/NC(N)=S	Marburg entry inh inconclusive, HCMV antiviral inconclusive, Lassa entry inh inconclusive, FMDV inh 14.1µM
Cc1cc(C)cc(NC(=O)c2ccc(NC3=NC4CS(=O)(=O)CC4S3)cc2)c1 (stereo not drawn)	none (no result: Marburg entry inh, Lassa entry inh)
COc1ccc(CNC(=O)c2cc3cccc4c3n2CC(C)S4)c(OC)c1 (stereo not drawn)	none (no result: Marburg entry inh)
Cc1ccc(CNC(=O)c2ccc(NC3=NC4CS(=O)(=O)CC4S3)cc2)cc1 (stereo not drawn)	HCMV antiviral -68 (no result: Marburg entry inh, Lassa entry inh)
COc1ccc(Cn2c(CNC(=O)Cc3cccc([N+](=O)[O-])c3)nc3cccnc32)cc1	HCMV antiviral inconclusive (no result: Marburg entry inh)
COc1cc2ncnc(NCc3ccc(Cl)cc3)c2cc1OC	HCMV antiviral -78 (no result: Marburg entry inh, Lassa entry inh)
CCOc1ccc(NC(=O)Nc2ccc3c(c2)N(C)C(=O)CS3)cc1	FMDV inh inconclusive (no result: Marburg entry inh, Lassa entry inh)
CCOc1ccc(C2CC=C(C(C)=O)CN2S(=O)(=O)c2ccc(C)cc2)cc1 (stereo not drawn)	none (no result: Marburg entry inh, Lassa entry inh)
COc1ccccc1-c1nnc(NC(=O)c2ccc(S(=O)(=O)N(C)C)cc2)o1	none
COC(=O)C[C@H]1C=C[C@@H](NC(=O)Cc2cccnc2)[C@@H](CO)O1	none (no result: Marburg entry inh, Lassa entry inh)
CCCN1C(=O)/C(=C/c2ccc3c(c2)OCO3)NC1=S	none (no result: Marburg entry inh, Lassa entry inh)
CC(=O)N1CCc2cc(S(=O)(=O)N3CCc4ccccc4C3)ccc21	none
